{"source": "the supplement of paper PMC9177965"}
{"test_system": "HT29 RNF43 G659fs (RNF43 659mut, CRISPR-edited)", "test": "cell viability activity relative to DMSO (negative = inhibition); higher = more viable cells (less growth inhibition)", "settings": "5 µM; 96 h", "protocol": "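Broad Repurposing Library primary screen at a single dose of 5 uM. HT29 sg-Ctrl and HT29 RNF43 G659fs CRISPR-edited isogenic cells were seeded at 2500 cells/well in 384-well plates in duplicate and treated for 96 h. Viability was read by CellTiter-Glo and reported as % activity relative to DMSO, with MG132 as the positive control (negative = growth inhibition).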", "units": {"cell viability activity": "%"}}
{"smiles": "COc1cccc2c1C(=O)c1c(O)c3c(c(O)c1C2=O)C[C@@](O)(C(=O)CO)C[C@@H]3O[C@H]1C[C@H](N2CCO[C@H](OC)C2)[C@H](O)[C@H](C)O1", "cell viability activity": -96.6}
{"smiles": "COc1ccc(CCN2CCC(Nc3nc4ccccc4n3Cc3ccc(F)cc3)CC2)cc1", "cell viability activity": -23.2}
{"smiles": "CC(C)(C)c1cc(C=C(C#N)C#N)cc(C(C)(C)C)c1O", "cell viability activity": -79.1}
{"smiles": "C=C1[C@@H](C)[C@H]2[C@H](Cc3ccccc3)NC(=O)[C@]23OC(=O)/C=C/[C@H](O)CCC[C@@H](C)C/C=C/[C@H]3[C@@H]1O", "cell viability activity": -28.2}
{"smiles": "C[C@@H]1CC[C@@]2(OC1)O[C@H]1C[C@H]3[C@@H]4CC=C5C[C@@H](O[C@@H]6O[C@H](CO)[C@@H](O[C@@H]7O[C@@H](C)[C@H](O)[C@@H](O)[C@H]7O)[C@H](O)[C@H]6O[C@@H]6O[C@@H](C)[C@H](O)[C@@H](O)[C@H]6O)CC[C@]5(C)[C@H]4CC[C@]3(C)[C@H]1[C@@H]2C", "cell viability activity": -25.8}
{"smiles": "N#CC(C#N)=NNc1cccc(Cl)c1", "cell viability activity": -83.3}
{"smiles": "C[C@]12CC[C@H](O)C[C@H]1CC[C@@H]1[C@@H]2CC[C@]2(C)[C@@H](C3=CC(=O)OC3)CC[C@]12O", "cell viability activity": -87.2}
{"smiles": "O=C1/C(=C/c2ccccc2)C[C@@]2(O)C3Cc4ccc(O)c5c4[C@@]2(CCN3CC2CC2)[C@H]1O5", "cell viability activity": -81.4}
{"smiles": "C/C(=C\\c1csc(C)n1)[C@@H]1C[C@@H]2O[C@@H]2CCC[C@H](C)[C@H](O)[C@@H](C)C(=O)C(C)(C)[C@@H](O)CC(=O)O1", "cell viability activity": -69}
{"smiles": "C/C=C(\\C)C(=O)N[C@@H](c1ccccc1)[C@@H](O)C(=O)O[C@H]1C[C@@]2(O)[C@@H](OC(=O)c3ccccc3)[C@@H]3[C@]4(OC(C)=O)CO[C@@H]4C[C@H](O)[C@@]3(C)C(=O)[C@H](OC(C)=O)C(=C1C)C2(C)C", "cell viability activity": -68.1}
{"smiles": "Oc1cc(Cl)ccc1Oc1ccc(Cl)cc1Cl", "cell viability activity": -89.3}
{"smiles": "COc1ccc(C[C@H]2NC[C@H](O)[C@H]2OC(C)=O)cc1", "cell viability activity": -91.2}
{"smiles": "CCCCCCCCCCCCCCCC[n+]1ccccc1", "cell viability activity": -92.7}
